Screen size: about 5,500 compounds; about 2,000 (36%) were called active. About 18% were inconclusive and are not listed. No stated cut-off is given here; in the data, active means normalized growth mostly below about 0.91 (no sharp cut-off); inconclusive means no clear call, values can overlap the other calls; inactive means mostly above about 0.92. The list shows a part of the results.
Assay: chemical genetic growth profiling, strain panel (AID 1159580);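 further: tested at 20 µM; growth read once vehicle control cultures reached saturation at 30 °C; 1 = growth at the plate median or of vehicle wells; lower values mean less growth of the strain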
Conditions: growth OD
[1] = S. cerevisiae deletion strains, locus YAL013W, strain DEP1, hits give low values
[2] = S. cerevisiae deletion strains, locus YDR150W, strain NUM1, hits give low values
[3] = S. cerevisiae deletion strains, locus YJL095W, strain BCK1, hits give low values
[4] = S. cerevisiae deletion strains, locus YMR307W, strain GAS1, hits give low values
[5] = S. cerevisiae deletion strains, locus YPL241C, strain CIN2, hits give low values
[6] = S. cerevisiae deletion strains, locus YAL040C, strain CLN3, hits give low values
[7] = S. cerevisiae deletion strains, locus YDR363W, strain ESC2, hits give low values
[8] = S. cerevisiae deletion strains, locus YER002W, strain NOP16, hits give low values
[9] = S. cerevisiae deletion strains, locus YNL175C, strain NOP13, hits give low values
[10] = S. cerevisiae deletion strains, locus YNL197C, strain WHI3, hits give low values
[11] = S. cerevisiae deletion strains, locus YNL224C, strain SQS1, hits give low values
[12] = S. cerevisiae deletion strains, locus YOR083W, strain WHI5 (second series), hits give low values

Measured: normalized growth

CC1(C)C(=O)[C@@H]2O[C@@H]2[C@@]2(C)C1CC(=O)[C@]1(C)C2CC[C@@]2(C)[C@H](c3ccoc3)OC(=O)[C@H]3O[C@]321 (some centres undefined)
inactive: [1] 0.99 | S. cerevisiae deletion strains, locus YBR021W, strain FUR4, hits give low values 1.04 | S. cerevisiae deletion strains, locus YBR229C, strain ROT2, hits give low values 0.984 | S. cerevisiae deletion strains, locus YCL029C, strain bik1, hits give low values 0.976 | S. cerevisiae deletion strains, locus YDL035C, strain GPR1, hits give low values 0.992 | S. cerevisiae deletion strains, locus YDL074C, strain BRE1, hits give low values 0.955 | S. cerevisiae deletion strains, locus YDL101C, strain DUN1, hits give low values 0.978 | S. cerevisiae deletion strains, locus YDL134C, strain PPH21, hits give low values 0.967 | S. cerevisiae deletion strains, locus YDL185W, strain tfp1, hits give low values 0.951 | S. cerevisiae deletion strains, locus YDL192W, strain arf1, hits give low values 0.979 | S. cerevisiae deletion strains, locus YDR101C, strain arx1, hits give low values 0.985 | [2] 0.991 | S. cerevisiae deletion strains, locus YDR162C, strain NBP2, hits give low values 0.943 | S. cerevisiae deletion strains, locus YDR318W, strain mcm21, hits give low values 0.984 | S. cerevisiae deletion strains, locus YDR388W, hits give low values 0.985 | S. cerevisiae deletion strains, locus YDR502C, strain sam2, hits give low values 0.969 | S. cerevisiae deletion strains, locus YEL061C, strain CIN8, hits give low values 0.994 | S. cerevisiae deletion strains, locus YER110C, hits give low values 0.98 | S. cerevisiae deletion strains, locus YER155C, strain BEM2, hits give low values 0.994 | S. cerevisiae deletion strains, locus YER167W, strain BCK2, hits give low values 0.991 | S. cerevisiae deletion strains, locus YGL078C, strain dbp3, hits give low values 0.966 | S. cerevisiae deletion strains, locus YGL086W, strain mad1, hits give low values 0.995 | S. cerevisiae deletion strains, locus YGL248W, strain PDE1, hits give low values 0.949 | S. cerevisiae deletion strains, locus YGR135W, strain pre9, hits give low values 0.968 | S. cerevisiae deletion strains, locus YGR252W, strain gcn5, hits give low values 0.962 | S. cerevisiae deletion strains, locus YHR079C, strain IRE1 (second series), hits give low values 0.987 | S. cerevisiae deletion strains, locus YHR094C, strain hxt1, hits give low values 0.981 | S. cerevisiae deletion strains, locus YHR129C, strain ARP1, hits give low values 0.988 | S. cerevisiae deletion strains, locus YHR200W, strain rpn10, hits give low values 0.988 | S. cerevisiae deletion strains, locus YIL066C, strain RNR3, hits give low values 0.987 | S. cerevisiae deletion strains, locus YIL073C, strain SPO22, hits give low values 0.96 | S. cerevisiae deletion strains, locus YIL125W, strain kgd1, hits give low values 0.943 | S. cerevisiae deletion strains, locus YIR030C, strain dcg1, hits give low values 0.975 | [3] 0.946 | S. cerevisiae deletion strains, locus YJL134W, strain LCB3, hits give low values 0.988 | S. cerevisiae deletion strains, locus YJL168C, strain set2, hits give low values 0.989 | S. cerevisiae deletion strains, locus YJL187C, strain SWE1 (second series), hits give low values 0.977 | S. cerevisiae deletion strains, locus YJR043C, strain POL32, hits give low values 0.991 | S. cerevisiae deletion strains, locus YKL009W, strain mrt4, hits give low values 0.971 | S. cerevisiae deletion strains, locus YKL068W, hits give low values 0.973 | S. cerevisiae deletion strains, locus YKL085W, strain MDH1 (second series), hits give low values 0.981 | S. cerevisiae deletion strains, locus YKL085W, strain MDH1, hits give low values 0.981 | S. cerevisiae deletion strains, locus YKR001C, strain vps1, hits give low values 0.957 | S. cerevisiae deletion strains, locus YLR039C, strain RIC1, hits give low values 0.951 | S. cerevisiae deletion strains, locus YLR058C, strain SHM2, hits give low values 0.988 | S. cerevisiae deletion strains, locus YLR102C, strain apc9, hits give low values 0.975 | S. cerevisiae deletion strains, locus YLR262C, strain YPT6, hits give low values 0.912 | S. cerevisiae deletion strains, locus YLR268W, strain sec22, hits give low values 0.997 | S. cerevisiae deletion strains, locus YLR330W, strain CHS5, hits give low values 0.99 | S. cerevisiae deletion strains, locus YLR342W, strain FKS1 (second series), hits give low values 1.03 | S. cerevisiae deletion strains, locus YLR371W, strain rom2, hits give low values 0.962 | S. cerevisiae deletion strains, locus YLR418C, strain cdc73, hits give low values 0.904 | S. cerevisiae deletion strains, locus YML016C, strain PPZ1, hits give low values 0.984 | S. cerevisiae deletion strains, locus YML032C, strain rad52, hits give low values 0.992 | S. cerevisiae deletion strains, locus YML124C, strain tub3, hits give low values 0.97 | S. cerevisiae deletion strains, locus YMR078C, strain ctf18, hits give low values 0.955 | S. cerevisiae deletion strains, locus YMR223W, strain ubp8, hits give low values 0.973 | [4] 1.05 | S. cerevisiae deletion strains, locus YNL067W, strain RPL9B, hits give low values 0.957 | S. cerevisiae deletion strains, locus YNL233W, strain BNI4, hits give low values 0.964 | S. cerevisiae deletion strains, locus YNL250W, strain rad50, hits give low values 0.96 | S. cerevisiae deletion strains, locus YNL271C, strain bni1, hits give low values 0.973 | S. cerevisiae deletion strains, locus YNL298W, strain CLA4, hits give low values 0.967 | S. cerevisiae deletion strains, locus YNL307C, strain MCK1, hits give low values 0.982 | S. cerevisiae deletion strains, locus YNR052C, strain pop2, hits give low values 0.977 | S. cerevisiae deletion strains, locus YOL006C, strain TOP1, hits give low values 0.895 | S. cerevisiae deletion strains, locus YOL012C, strain htz1 0.769 | S. cerevisiae deletion strains, locus YOL147C, strain pex11, hits give low values 0.988 | S. cerevisiae deletion strains, locus YOR061W, strain CKA2, hits give low values 0.977 | S. cerevisiae deletion strains, locus YOR069W, strain VPS5, hits give low values 0.985 | S. cerevisiae deletion strains, locus YOR136W, strain idh2, hits give low values 0.995 | S. cerevisiae deletion strains, locus YOR144C, strain elg1, hits give low values 0.983 | S. cerevisiae deletion strains, locus YOR184W, strain ser1, hits give low values 0.982 | S. cerevisiae deletion strains, locus YOR316C, strain cot1, hits give low values 0.973 | [5] 0.977 | S. cerevisiae deletion strains, locus YPR119W, strain clb2, hits give low values 0.986 | S. cerevisiae deletion strains, locus YPR141C, strain kar3, hits give low values 0.964 | S. cerevisiae deletion strains, locus YPR163C, strain tif3, hits give low values 0.995 | S. cerevisiae deletion strains, locus YPR167C, strain met16, hits give low values 0.985 | S. cerevisiae deletion strains, strain wtn01, hits give low values 0.978 | S. cerevisiae strains, strain wild type, hits give low values 1.01

Cc1nc(N=Nc2ccc(S(=O)(=O)O)cc2S(=O)(=O)O)c(COP(=O)(O)O)c(C=O)c1O
inactive: [6] 1 | S. cerevisiae deletion strains, locus YCL061C, strain MRC1 (second series), hits give low values 1 | [2] 1.01 | [7] 1.01 | [8] 0.993 | S. cerevisiae deletion strains, locus YGR229C, strain SMI1, hits give low values 1.02 | [4] 0.998 | S. cerevisiae deletion strains, locus YNL128W, strain TEP1, hits give low values 1.02 | [9] 1 | [10] 1.01 | [11] 1.01 | [12] 1.01 | S. cerevisiae deletion strains, locus YPL055C, strain LGE1, hits give low values 1 | [5] 0.997

CC(C)C1C2CCC(C2)C1N (centres undefined)
inactive: [1] 1.01 | [6] 0.976 | [2] 0.985 | [7] 1.02 | [8] 1 | S. cerevisiae deletion strains, locus YGR078C, strain PAC10, hits give low values 1.02 | S. cerevisiae deletion strains, locus YNL153C, strain GIM3, hits give low values 1.03 | [9] 1.02 | [10] 1 | [11] 1.03 | [12] 1.01

O1[As]2O[As]3O[As]1O[As](O2)O3
inactive: S. cerevisiae deletion strains, locus YHR030C, strain SLT2, hits give low values 0.959 | S. cerevisiae deletion strains, locus YHR079C, strain IRE1, hits give low values 0.974 | [3] 0.983 | S. cerevisiae deletion strains, locus YJR066W, strain TOR1, hits give low values 0.961 | S. cerevisiae deletion strains, locus YLR113W, strain HOG1, hits give low values 1.05 | S. cerevisiae deletion strains, locus YNL183C, strain NPR1, hits give low values 0.927 | S. cerevisiae deletion strains, locus YOR231W, strain MKK1, hits give low values 0.973 | S. cerevisiae deletion strains, locus YPL256C, strain CLN2, hits give low values 0.98

Source: PubChem BioAssay AID1159580 (chemical genetic matrix, 2015)
